TbPYK inhibitor – blocks Trypanosoma brucei pyruvate kinase. Q57TT1. TbPYK enzyme, Kinase-Glo Plus ATP luminescence, 45 min. Potency, µM (top dose mostly 76.8 µM), without a hit: at the highest dose activity, negative = inhibition, hits mostly inhibitors. actives 0.12% (n = 410,000); active = well fitted curve in the direction sought with a large enough effect; an effect the other way counts as inactive or inconclusive; also: potency is read from the fitted curve at half-maximal effect; % is scaled to controls: 0 for no effect and ±100 for the full control effect; nearly all actives have a fitted effect of over 50% in size
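Screened from lowest to highest concentration, compounds were pinned into TbPYK/substrate mixtures, and ADP (130 uM final) was added. Plates sat at room temperature for 45 min prior to Kinase-Glo Plus detection by luminescence.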
Shiga toxin inh – Shiga toxin inhibition. Vero cells, Shiga toxin protein synthesis inhibition reporter. inhibition, % at 38.7 µM. actives 9.2% (n = 290,000); in the data active = inhibition mostly above about 28%, no sharp cut-off; inactive = mostly below about 43%; also: 0% is about no effect
LmPK inhibitor – blocks Leishmania mexicana pyruvate kinase activity; AID 1721; Q27686; actives 0.37% (n = 290,000); Potency, µM (doses to about 57.5 µM), without a hit: at the top dose activity change, negative = inhibition, usual class: inhibitors; purified LmPK, Kinase-Glo ATP luminescence, 1 h; active = well fitted curve in the direction sought with a large enough effect; an effect the other way counts as inactive or inconclusive; also: potency is read from the fitted curve at half-maximal effect; % is scaled to controls: 0 for no effect and ±100 for the full control effect
Target sequence (Q27686 whole entry, looked up): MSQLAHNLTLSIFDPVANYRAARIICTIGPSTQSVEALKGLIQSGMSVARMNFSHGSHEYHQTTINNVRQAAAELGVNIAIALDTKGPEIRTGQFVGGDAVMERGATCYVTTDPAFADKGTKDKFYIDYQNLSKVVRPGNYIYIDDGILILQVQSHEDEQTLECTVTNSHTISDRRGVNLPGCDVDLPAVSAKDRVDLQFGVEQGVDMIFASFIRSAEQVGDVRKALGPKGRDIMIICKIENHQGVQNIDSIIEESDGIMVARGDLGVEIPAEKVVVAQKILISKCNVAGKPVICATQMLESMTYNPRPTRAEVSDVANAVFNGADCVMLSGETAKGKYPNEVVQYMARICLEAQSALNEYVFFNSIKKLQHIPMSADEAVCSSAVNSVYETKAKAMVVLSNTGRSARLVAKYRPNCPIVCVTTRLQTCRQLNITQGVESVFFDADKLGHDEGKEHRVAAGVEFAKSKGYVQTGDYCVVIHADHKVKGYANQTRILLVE
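Screened at intermediate enzyme activity to detect both inhibitors and activators: LmPK at 0.1 nM, with a 0.5 nM enzyme column as activation reference. PEP 0.5 mM, ADP 0.1 mM; ATP detected by luminescence after 1 h.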
SARS PLpro yeast – blocks SARS-CoV papain-like protease in a yeast assay | S. cerevisiae expressing SARS-CoV PLpro, growth rescue | Potency, µM (series often up to 32.9 µM), inactives show top-dose activity, positive = growth rescue, usual class: activators | actives 0.19% (n = 330,000) | AID 485353; also: potency is read from the fitted curve at half-maximal effect; 0% is about no effect; nearly all actives have a fitted effect of over 55% in size
CHX counter – counter-screen for Shiga toxin inhibitors: cycloheximide protein synthesis inhibition | actives 12% (n = 300,000) | AID 2314 | max response, % | cell reporter, cycloheximide protein synthesis inhibition counterscreen; in the data active = max response mostly above about 13%, no sharp cut-off; inactive = mostly below about 14%; also: read at 38.3 µM for the half of the compounds with a filed dose; 0% is about no effect
NS1 inh – blocks influenza NS1 protein function. AID 2326. Potency, µM (titrated, usually from 46.1 µM), for the others: at the top dose activity, positive = more growth. actives 0.4% (n = 270,000); also: potency is read from the fitted curve at half-maximal effect; actives are rising curves; nearly all actives have a fitted effect of over 50% in size
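Compounds were scored for reversing the slow growth caused by influenza A NS1 in S. cerevisiae, measured by optical density at 600 nm. Assay medium contained 2% galactose at pH 6.0; NS1-free yeast of the same strain were the positive control.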
Numbers without * were called inactive. Shown is part of a subset that was picked to be rich in hits. Unless noted, calls follow the shape of the full dose curve.

For CC(=O)c1c(C)[nH]c(C(=O)Nc2cccnc2)c1C the results were TbPYK inhibitor -6%, Shiga toxin inh -24, LmPK inhibitor -1%, SARS PLpro yeast -3%, CHX counter 2 and NS1 inh 6%.
Screening CC(C)CCn1cnc2c(oc3nc4c(cc32)CCCC4)c1=O returned TbPYK inhibitor 0%, Shiga toxin inh 14, LmPK inhibitor -27%, SARS PLpro yeast -1%, CHX counter 24* and NS1 inh -6%.
c1ccc(-c2nc(NCCCn3ccnc3)c3ccccc3n2)cc1 was read as TbPYK inhibitor 0%, Shiga toxin inh 12, LmPK inhibitor -1%, SARS PLpro yeast 1%, CHX counter -4 and NS1 inh -4%.
COc1ccc(CNC(=O)Cc2c(C)c3cc4c(C)coc4cc3oc2=O)cc1 was read as TbPYK inhibitor 2%.
Cc1ccc(NC(=O)CSc2ccccc2NC(=O)c2ccccc2Cl)cc1Cl was read as TbPYK inhibitor -1%, Shiga toxin inh 26, LmPK inhibitor 1%, SARS PLpro yeast -9%, CHX counter 18* and NS1 inh -4%.
COC(=O)C(C)N1C(=O)S/C(=C/c2cc(C)n(-c3ccccn3)c2C)C1=O (configuration not stated) was read as TbPYK inhibitor -1%, Shiga toxin inh 57, LmPK inhibitor -5%, SARS PLpro yeast 10%, CHX counter 50* and NS1 inh 6%.
`O=C(CN1CCN(c2cccc(C(F)(F)F)c2)CC1)NCc1ccccc1` gave TbPYK inhibitor -3%, Shiga toxin inh -10, LmPK inhibitor -3%, SARS PLpro yeast -5%, CHX counter -1 and NS1 inh -4%.
For CCCCc1nc2cc(C(=O)N3CCC(OC)CC3)ccc2o1 the results were TbPYK inhibitor 3%, Shiga toxin inh 44*, LmPK inhibitor 1%, SARS PLpro yeast -4%, CHX counter 27* and NS1 inh 1%.
Screening CCOC(=O)NNc1ccc(C(F)(F)F)cn1 returned TbPYK inhibitor -4%, Shiga toxin inh -1, LmPK inhibitor -2%, SARS PLpro yeast 1%, CHX counter -1 and NS1 inh 1%.
O=C(O)c1ccc(-c2ccccc2Cl)o1 was read as TbPYK inhibitor 4%, Shiga toxin inh 20, LmPK inhibitor -11%, SARS PLpro yeast -14%, CHX counter -2 and NS1 inh -53%.
COc1ccc(CNC(=O)Cc2c(C)c3c(cc(C)c4c(C)c(C)oc43)oc2=O)cc1OC was read as TbPYK inhibitor 1%.
Screening COc1ccc(CC(=O)Nc2nc(OCCN3CCCC3=O)cnc2-c2cccc(C(F)(F)F)c2)cc1 returned TbPYK inhibitor 5%.
For O=C(Oc1cccc2cccnc12)c1ccc2c(c1)OCCO2 the results were TbPYK inhibitor 0%, Shiga toxin inh 84*, LmPK inhibitor -1%, SARS PLpro yeast -18%, CHX counter 70* and NS1 inh -137%.
COC(=O)c1ccc(COc2ccc(CNCc3ccc(Cl)cc3)cc2)cc1 was read as TbPYK inhibitor -4%, Shiga toxin inh 43*, LmPK inhibitor 0%, SARS PLpro yeast -4%, CHX counter 34* and NS1 inh -7%.
`CN(c1ccccc1)c1nc2ccsc2c(=O)s1` gave TbPYK inhibitor 3%, Shiga toxin inh 97*, LmPK inhibitor 6%, SARS PLpro yeast -12%, CHX counter 56* and NS1 inh -57%.
`COc1ccc(-n2ncc3c2ncn2nc(COc4ccc(Cl)cc4)nc32)cc1` gave TbPYK inhibitor 0%.
`Cc1oc(-c2cccc(Cl)c2)nc1CS(=O)(=O)CC(=O)NC(C)CCc1ccccc1` (configuration not stated) gave TbPYK inhibitor -1%.
NC(=S)N/N=C/c1ccc(-c2cccc([N+](=O)[O-])c2)o1 was read as TbPYK inhibitor 7%, Shiga toxin inh 34, LmPK inhibitor -1%, SARS PLpro yeast 14%, CHX counter 14* and NS1 inh -1%.
`CCN(C(=O)c1ccco1)c1nnc(-c2ccc(OC)cc2)s1` gave TbPYK inhibitor -3%, Shiga toxin inh active, LmPK inhibitor 0%, SARS PLpro yeast -1%, CHX counter 30* and NS1 inh -4%.
